Among the data in PubChem BioAssay (NCI) are growth values, retold here.

Some test systems named below: NCI-H23 lung; NCI-H226 lung; HOP-62 NSCLC; NCI-H460 lung; HOP-92 NSCLC; NCI-H522 lung; A549/ATCC NSCLC; COLO 205 colon; 786-0 renal.
Common to all, as to assay: NCI-60 one-dose screen, 48 h (100 = growth as untreated, 0 = no growth, -100 = all killed)
Holding throughout (settings): 10 µM unless noted

Molecules are shown by their SMILES. The panel holds about 83,000 compounds, 20% with a hit somewhere; the sample as a whole holds those more often.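 Method: cells in 96-well plates; compound added at one concentration; 48 h incubation; percent growth measured; values under 10 scored active.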 Calls of active or inactive are those of the source.

For `CC(=O)O[C@@H]1C2CCC3C(CC[C@@]4(C)C3CC[C@@H]4C(C)N(C)C)[C@@]2(C)CC[C@@H]1NC(=O)C=C(C)C` (stereo not given in full), the growth in the test with NCI-H23 lung was 33.9% (inactive); in the test with NCI-H226 lung, 64.7% (inactive); in the test with HOP-62 NSCLC, -26.1% (active); with NCI-H460 lung, -48.6% (active); in the test with HOP-92 NSCLC it was 24.4% (inactive); with NCI-H522 lung, 65.7% (inactive). In addition, the growth in the test on A549/ATCC NSCLC is 32.3% (inactive); in the test with COLO 205 colon it was -82.8% (active).
As for `Brc1ccc2[nH]cc(-c3cncn3CCc3ccccc3)c2c1`, the growth in the test with NCI-H23 lung is 37.9% (inactive); in the test with NCI-H226 lung, 53.5% (inactive); in the test with HOP-62 NSCLC, 63.4% (inactive); with NCI-H460 lung, 66.5% (inactive); in the test with HOP-92 NSCLC, 23.4% (inactive); in the test on A549/ATCC NSCLC it was 56.7% (inactive). Also, the growth in the test on COLO 205 colon is 66.3% (inactive).
Consider `COc1cc(NC(=O)CSc2nc3ccc(C)cc3c(=O)n2Cc2ccccc2)cc(OC)c1OC`, for which the growth in the test on NCI-H23 lung was 74.2% (inactive); in the test with NCI-H226 lung, 24.7% (inactive); in the test with HOP-62 NSCLC it was 45.5% (inactive); in the test with NCI-H460 lung it was 57.3% (inactive); in the test with HOP-92 NSCLC, 0.585% (active); in the test with NCI-H522 lung it was 31.9% (inactive). For the same compound, the growth was 66.6% (inactive) in the test on A549/ATCC NSCLC, 43.3% (inactive) in the test on 786-0 renal and 88.6% (inactive) in the test with COLO 205 colon.
Regarding `CC(C)(C)CC(C)(C)n1nnnc1C(NC12CC3CC(CC(C3)C1)C2)c1ccccc1` (stereo not given), the growth with NCI-H23 lung is 90.8% (inactive); with NCI-H226 lung, 84.2% (inactive); with HOP-62 NSCLC, 101% (inactive); in the test with NCI-H460 lung, 94.5% (inactive); in the test with HOP-92 NSCLC, 87% (inactive); in the test with NCI-H522 lung, 74% (inactive). For the same compound, the growth is 80.7% (inactive) in the test on A549/ATCC NSCLC, 86.3% (inactive) in the test on 786-0 renal and 122% (inactive) in the test on COLO 205 colon.
For the compound `CN(C)c1ccc(C2C(C#N)=C(/N=C/c3ccccc3)Oc3c2ccc2ccccc32)cc1` (stereo not given), the growth is 80.9% (inactive) in the test on NCI-H23 lung; 55.5% (inactive) in the test on NCI-H226 lung; 51.2% (inactive) in the test on HOP-62 NSCLC; 51.3% (inactive) with NCI-H460 lung; 59.8% (inactive) in the test on HOP-92 NSCLC; 36.4% (inactive) in the test with NCI-H522 lung. Moreover, the growth in the test on A549/ATCC NSCLC was 71.4% (inactive); with 786-0 renal, 89% (inactive); in the test with COLO 205 colon it was 116% (inactive).
Consider `COc1cc2cc(Oc3cccc(NC(=O)Nc4cc(C(F)(F)F)cc(C(F)(F)F)c4)c3)c(C)nc2cc1OC`, for which the growth in the test on NCI-H23 lung was 2.28% (active); in the test with NCI-H226 lung it was -10.2% (active); in the test with HOP-62 NSCLC, -54.1% (active); in the test with NCI-H460 lung it was 7% (active); with HOP-92 NSCLC, -25.4% (active); in the test with NCI-H522 lung, -33.4% (active). Also, the growth was 5.93% (active) with A549/ATCC NSCLC, -16.6% (active) in the test with 786-0 renal and -81.2% (active) in the test with COLO 205 colon.
`O=[N+]([O-])CC(c1ccccc1)c1c[nH]c2ccccc12` (stereo not given): the growth in the test on NCI-H23 lung was 68.5% (inactive); with NCI-H226 lung, 63.6% (inactive); with HOP-62 NSCLC, 56% (inactive); with NCI-H460 lung, 52.6% (inactive); with HOP-92 NSCLC, 75.7% (inactive); with NCI-H522 lung, 5.68% (active). The results for the growth in the test on A549/ATCC NSCLC, with 786-0 renal and with COLO 205 colon were 42.4% (inactive), 70% (inactive) and 54.1% (inactive), respectively.
